Nrf2 ARE act – qHTS of Nrf2 Activators; AREc32 ARE-luciferase reporter (MCF7-derived line), luminescence, 24 h; Potency, µM (highest dose often 46.1 µM), without a hit: at the top dose activation, hits mostly activators; 410,000 tested, 0.31% active; AID 624171, 2012; further: % of control where 0% means no effect; nearly all actives have a fitted effect of over 65% in size
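Steps: seed AREc32_Fluc cells (1000/well, 5% FBS OPTI-MEM); incubate overnight at 37 deg C; add 23 nL compound; incubate 24 hr; add Steady-Glo; hold 30 min RT; read luminescence.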
ELG1 repair inh – qHTS screen for small molecules that inhibit ELG1-dependent DNA repair in human embryonic kidney (HEK293T) cells expressing luciferase-tagged ELG1; HEK293T ELG1-luciferase reporter, luminescence, 16 h; DNA damage induced by 5-fluorouridine; Potency, µM (highest dose often 46.1 µM), without a hit: top-dose activity change, negative = inhibition, actives largely listed as inhibitors; 330,000 tested, 2.3% active; AID 504467, 2011; further: on the % scale 0 is the no-effect control and ±100 the full control effect; nearly all actives have a fitted effect of over 55% in size
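Overnight (16 hr) co-exposure of 2,000 cells/well to 5-fluorouridine and compound at 37 °C preceded detection. Luciferase was quantified via ONE-Glo luminescence; loss of signal denotes inhibition.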
A549 viability – Nrf2 qHTS screen for inhibitors: counterscreen for cytotoxicity. A549 ARE-Fluc cells, CellTiter-Fluor viability, 18-24 h. Potency, µM (top dose mostly 46 µM), inactives show at the highest dose activity change, negative = cytotoxicity, actives largely listed as inhibitors. 390,000 tested, 0.16% active. AID 504648, 2011; further: on the % scale 0 is the no-effect control and ±100 the full control effect
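A549 ARE_Fluc cells in 5% FBS OPTI-MEM were exposed to compounds in concentration-response for 18-24 h at 37 deg C. Viability was read by CellTiter-Fluor fluorescence (Ex 405/Em 525) after 30 min, before the luciferase read.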
Nrf2 inh – Nrf2 qHTS screen for inhibitors | AID 504444, 2011 | Potency, µM (doses to about 46 µM), inactives show at the top dose activity change, negative = inhibition, usual class: inhibitors | A549 ARE-Fluc reporter, luciferase luminescence, 18-24 h | 360,000 tested, 2.1% active; further: on the % scale 0 is the no-effect control and ±100 the full control effect; nearly all actives have a fitted effect of over 60% in size
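Nrf2 function is reported as luminescence of an ARE-controlled luciferase in A549 cells. Compounds were tested at several concentrations, and a CellTiter-Fluor read on the same wells flagged cytotoxicity.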
Active calls of the source: *; ? = inconclusive; . = no result given. Rows were chosen to be rich in hits. Some 3.7% of all compounds tested hit in one or more screens of this group. The call rests on the fitted dose curve; in most records, active means well fitted curve in the direction sought with a large enough effect; inconclusive means small, poorly fitted or top-dose-only effect, or another doubt; inactive means no such curve, though single readings can be large; an effect the other way counts as inactive or inconclusive. Potency means the concentration at half of the fitted maximal effect.

SMILES	Nrf2 ARE act	ELG1 repair inh	A549 viability	Nrf2 inh
COc1ccc2nc(-c3ccc(N(C)C)cc3)sc2c1	.	.	?	0.33µM*
O=C(CCCn1c(=O)[nH]c2ccccc2c1=O)NCCSCc1ccccc1	3%	4%	5%	0%
Cc1ccc(S(=O)(=O)N2CCCOC2CNC(=O)C(=O)NCCc2c[nH]c3ccccc23)cc1 (stereo not given)	5%	23µM*	-21%	?
CC(C)C1C(=O)Nc2ccc(S(=O)(=O)NCc3ccc(Cl)cc3)cc21 (stereo not given)	-1%	.	2%	21µM*
CCN(CC(=O)Nc1ccc(NC(C)=O)cc1)C(=O)/C=C/c1c(C)nn(-c2ccc(F)cc2)c1Cl	0%	5.8µM*	0%	-14%
COc1cc2nc(CN3CCN(S(=O)(=O)c4ccccc4C(F)(F)F)CC3)[nH]c(=O)c2cc1OC	2%	?	-11%	-17%
COc1ccc(OC)c(/C=C/C(=O)OCC(=O)N2CCCC2)c1	11%	1%	2%	-18%
CCOc1ccc(NC(=O)CN2CCCC2c2cccs2)cc1S(=O)(=O)N1CCCCC1 (stereo not given)	8%	15µM*	-5%	?
CCc1nnc(NS(=O)(=O)c2ccc(NS(=O)(=O)c3ccccc3[N+](=O)[O-])cc2)s1	0%	-14%	0%	11%
COCCn1c(C)cc(C(=O)COC(=O)c2ccccc2Br)c1C	-1%	?	-3%	?
CCc1cccc(-n2c(=O)c3cccnc3n2CC(=O)Nc2ccc(OC)c(Cl)c2)c1	4%	.	6%	8.2µM*
CC1=C(C(=O)OCc2ccccc2)C(c2ccccc2OS(=O)(=O)c2ccc([N+](=O)[O-])cc2)NC(=O)N1CCCC(=O)O (stereo not given)	4%	.	2%	0%
O=C(c1ccc(CSc2nc3ccncc3n2Cc2cccc(F)c2)cc1)N1CCCCCC1	-1%	.	-18%	?
Cc1ccc(S(=O)(=O)N2CCN(C(=O)c3cc(S(=O)(=O)N4CCOCC4)ccc3Cl)CC2)c(C)c1	0%	.	-4%	21µM*
COC(=O)c1ccc(NC(=O)c2ccc(CN3CCOCC3)cc2)cc1	0%	8.2µM*	-5%	9.2µM*
CCOc1ccc(NC(=O)NC(C)c2c(-n3cccc3)sc(C)c2C)cc1 (stereo not given)	4%	.	-28%	21µM*
C(=N\Nc1nncc2ccccc12)/c1ccccc1	11µM*	?	4%	?
O=C(CN1C(=O)c2ccccc2C1=O)N1CCOCC1	0%	6%	-3%	4%
O=C(OCc1nc2scc(-c3ccccc3)c2c(=O)[nH]1)c1cc(Cl)ccc1[N+](=O)[O-]	20%	-13%	-1%	-7%
CN1C(=O)c2ccccc2Sc2ccc(NC(=O)Nc3ccccc3F)cc21	1%	.	-8%	21µM*
CCOc1ccc(NC(=S)N(CCc2c(C)[nH]c3ccc(C)cc23)Cc2ccco2)cc1	11%	16µM*	-4%	-4%
O=C(C1CCCCC1)N1C[C@H](n2cc(C3CC3)nn2)[C@@H](O)C[C@@H]1c1ccc(Cl)cc1	0%	.	.	.
COc1ccc(OC)c(CC(NC(C)=O)C(=O)NC2CCN(c3c(Cc4ccccc4)c(C)nc4ncnn34)CC2)c1 (stereo not given)	0%	23µM*	6%	-26%
CC1=NN(c2ccccc2)C(=O)/C1=C/N(C)C	0%	0%	0%	-2%
CN(C(=O)C1CCCN1S(=O)(=O)c1ccc(Cl)cc1)c1ccccc1 (stereo not given)	-1%	15%	0%	13%
SMILES	Nrf2 ARE act	ELG1 repair inh	A549 viability	Nrf2 inh
CCOc1ccc(S(=O)(=O)NCCC(=O)NCC(c2ccco2)N2CCCCC2)cc1 (stereo not given)	0%	2%	-1%	-16%
CC[N+](CC)(CC)CCOc1cccc(OCC[N+](CC)(CC)CC)c1OCC[N+](CC)(CC)CC	-1%	4%	-8%	5%
Cc1cccc(Cn2c(SCc3ccc(C(=O)NCc4ccccc4)cc3)nc3cccnc32)c1	0%	.	-14%	?
Cc1cccc(NC(=O)c2nc[nH]c2C(=O)NCCCCNC(=O)c2[nH]cnc2C(=O)Nc2cccc(C)c2)c1	0%	5.2µM*	-11%	?
NC(=O)CSc1nnc(Cn2cnc3ccccc32)o1	0%	18%	8%	-14%
COc1ccc(CCN2CC(C#N)=C3c4cc(OC)c(OC)cc4CCN3C2)cc1OC	5%	21µM*	-15%	?
Cc1c(Cl)cccc1NC(c1ccc(F)cc1)c1nnc(-c2ccccc2)o1 (stereo not given)	8%	.	2%	?
Cc1ccc(S(=O)(=O)Nc2ccc3ccccc3c2)cc1	6%	.	7%	-3%
CCOC(=O)c1ccc(N2C(=O)c3[nH]nc(-c4ccc(OCC)cc4)c3C2c2ccc(OC)cc2OC)cc1 (stereo not given)	0%	.	16%	-8%
CC1CC2C3CCC4=CC(=O)CCC4(C)C3CCC2(C)C1(O)C(=O)CO (stereo not given)	4%	.	-4%	0.65µM*
C=CCC[C@H](Cc1ccc(F)cc1)C(=O)OC[C@H](Cc1c[nH]c2ccccc12)NC(=O)[C@H](CC=C)CC(=O)N(CCO)Cc1ccccc1	-4%	21µM*	?	?
CCOc1ccccc1N1CC(O)=C(c2nc3ccccc3s2)C1=N	0%	16µM*	-19%	0%
COc1ccc(-n2sc3c(c2=S)-c2cc(OC)ccc2NC3(C)C)cc1	2%	-2%	-18%	21µM*
Cc1cc(SCC(=O)N/N=C/c2ccccc2C(=O)O)c(C)cc1Br	0%	5%	13%	-1%
COCCN(Cc1cc2cc(C)cc(C)c2nc1Cl)C(=O)Nc1ccccc1	0%	-19%	-18%	6%
NC(=O)c1ccsc1NC(=O)COC(=O)Cc1ccsc1	-1%	0%	0%	-3%
CCn1c(=O)cc(SCC(=O)Nc2cccc(SC)c2)c2ccccc21	4%	?	-23%	13µM*
CC(=O)N1CCN(c2ccc(Oc3ncnc4sccc34)cc2)CC1	0%	21µM*	-5%	?
CN(C)S(=O)(=O)c1cccc(NC(=O)c2cnccn2)c1	.	8%	.	.
COc1ccc(-c2oc3c(c2C#CC(C)(C)O)C(OCCO)CC3)cc1 (stereo not given)	6%	.	.	.
CC(=O)N1CCSc2ccc(S(=O)(=O)NCCc3ccc(Cl)cc3)cc21	0%	?	-18%	15µM*
CCOC(=O)c1c(C(=O)OCC)c(C)n(CCc2ccc(OC)c(OC)c2)c1C	-1%	15µM*	-2%	?
Cc1oc(S(=O)(=O)N2CCOCC2)cc1C(=O)Nc1ccc(F)cc1	0%	23µM*	-3%	?
CCOc1cc(-c2cc(-c3ccc(C)o3)nc(N)c2C#N)ccc1O	5%	16µM*	?	15µM*
N=c1c2cn[nH]c2nc(SCC(=O)c2ccc(Br)cc2)n1-c1ccc(Br)cc1	3%	4%	1%	30%

Assay outcomes as filed in PubChem BioAssay.
